Here are results for 40 compounds from PubChem BioAssay AID492960 (National Center for Advancing Translational Sciences (NCATS), 2010).

Results filed as inconclusive are left out. Entries that show only a call come without a potency. Calls of active or inactive are those of the source. Calls come from the whole dose curve; as a rule, active = well fitted curve in the direction sought with a large enough effect; inconclusive = small, poorly fitted or top-dose-only effect, or effect the other way, or another doubt; inactive = no such curve, though single readings can be large or run the other way.

The nature of this test: Secondary Assay for lipid storage modulators: HepG2 cell LDSA assay for probe SAR. Conditions: HepG2 lipid droplet BODIPY, laser-scanning cytometry, 18-24 h; series mostly up to 46.1 µM. From the text:
NIH Molecular Libraries Probe Production Centers Network [MLPCN] NIH Chemical Genomics Center [NCGC] MLPCN Grant: 1 R03 MH085686-01 Assay Submitter (PI): Beller, Mathias; Max-Planck-Institut fur Biophysikalische Chemie NCGC Assay Overview: Storing lipids as a reservoir for energy or the anabolism of elementary metabolites is a common feature of probably all cells and is conserved from bacteria to humans. The universal cellular lipid storage organelle is the so-called lipid storage droplet (LD). Although ubiquitous, LDs share a simple structure composed of a hydrophobic core that harbors the storage lipids, which is shielded by a droplet-specific phospholipid monolayer to which proteins are attached. The current model of LD biogenesis involves an incorporation of the lipid core into the membrane leaflets of the endoplasmic reticulum (ER) followed by a subsequent budding-like maturation of a LD, which ultimately pinches off. Once released, LD volume can increase by localized lipogenesis or fusion of existing droplet. Storage lipids are re-mobilized enzymatically by lipase activity. Lipase regulation in the adipocyte is heavily studied and involves multiple components including catecholamine signaling, the LD-associated proteins Perilipin and comparative gene identification (CGI-58) and at least two lipases named hormone sensitive lipase (HSL) and adipocyte triglyceride lipase (ATGL). LD regulation outside of the adipocyte is poorly understood and only few components are known. However, there is an urgent need to learn more about ectopic fat depots as mislocalized storage of lipids, for example in the liver or muscle, is an eminent health problem associated with insulin resistance or the metabolic syndrome.
NCGC Assay Protocol Summary: The assay was performed with HepG2 cells, using an oleic acid feeding protocol similar to the S3 assay. We dispensed 4 uL of cells to give 700 cells/well into Greiner bio-one 1,536-well plates (black walled, clear bottom). Triacsin C (Sigma-Aldrich T-4540), an inhibitor of long-chain fatty acyl CoA synthetase that blocks synthesis of triglycerides, was used as a positive control for lipid under-storage using a final concentration of 20 uM. The orexin antagonist, SB408124 - previously identified to stimulate lipid over-storage, was used as a positive control for lipid over-storage using a final concentration of 20 uM. A total of 23 nL of compound solution of different concentrations were transferred to the assay plates using a Kalypsys pin tool equipped with a 1,536-pin array containing 10-nL slotted pins (FP1S10, 0.457-mm diameter, 50.8 mm long; V&P Scientific). One microliter of oleic acid was added (400 uM final concentration), and the plate was lidded with stainless steel rubber gasket lined lids containing pinholes. After 18-24 h incubation at […] and 95% humidity, 4 uL of the dyes BODIPY 493/503 (Molecular Probes) and the Cell Tracker Red CMTPX dye (Molecular Probes) were added to the wells to stain lipid droplets and enumerate cell number, respectively. Fluorescence was detected by excitation of the fluorophores with a 488-nm laser on an Acumen Explorer (TTP Lab Tech). The total intensity in channel 2 (500-530 nm) reflected lipid droplet accumulation. Cells were detected using channel 3 (575-640 nm) with 5-um width and 100-um depth filters. The ratio of the number of objects in PMT channel 2 over the number of objects in PMT channel 3 was also calculated. Percent activity was computed relative to an internal control (100% inhibited lipid droplet deposition due to the presence of 20 uM Triacsin C), which was added to 32 wells/plate.
As for `O=C(NC1CCCc2c1cnn2-c1ccc(F)cc1F)C1CCCCC1` (stereo not given), the Potency result was “inactive”.

Regarding `CCn1c(C(=O)NCCc2ccc(OC)c(OC)c2)cc2sc(Cl)cc21`, the Potency result is “inactive”.

Take `CCOc1ccc(CCNC(=O)c2cc3sccc3n2CC)cc1OCC`: the Potency was 11.2 µM (active).

For the compound `CCOc1ccc(CCNC(=O)c2cccc(C(=O)c3ccccc3)c2)cc1OCC`, the Potency result is “inactive”.

Consider `Cc1cc(SCc2sc(-c3ccc(C(F)(F)F)cc3)nc2C)ccc1OCC(=O)O`, for which the Potency entry is “inactive”.

On to `CCCn1c(-c2ccc(OC)cc2)cnc1SCC(=O)Nc1nc(C)c(C)s1`, for which the Potency entry was “inactive”.

As for `Cc1ccc(-c2cnc(SCC(=O)Nc3nccs3)n2Cc2ccco2)cc1`, the Potency entry is “inactive”.

In the case of `C[C@@H](NCCCc1cccc(C(F)(F)F)c1)c1cccc2ccccc12`, the Potency result was “inactive”.

For `CN(C)CC(=O)NC1CCCc2c1cnn2-c1ccc(F)cc1F` (stereo not given), the Potency entry is “inactive”.

For `O=C(NC1CCCc2c1cnn2-c1ccccc1F)c1cccc2nccnc12` (stereo not given), the Potency result is “inactive”.

Take `CCOc1ccc(CCNC(=O)c2cc3sccc3n2Cc2ccc(OC(F)F)cc2)cc1OCC`: the Potency entry is “inactive”.

Take `CCOC(=O)C1CCN(C(=O)C2(NC(=O)Nc3ccccc3Cl)CCCCC2)CC1`: the Potency result is “inactive”.

`CCOc1ccc(CCNC(=O)C2CCCCC2)cc1OCC`: the Potency entry is “inactive”.

Regarding `CCOc1ccc(CCNC(=O)C2(c3ccccc3)CC2)cc1OCC`, the Potency entry is “inactive”.

With `O=C(NC1CCCc2c1cnn2-c1ccc(F)cc1F)c1cccs1` (stereo not given), the Potency entry is “inactive”.

For `CCOc1ccc(CCNC(=O)c2ccc(C3(C(F)(F)F)N=N3)cc2)cc1OCC`, the Potency result was “inactive”.

On to `O=C(NC1CCCc2c1cnn2-c1cc(F)cc(F)c1)c1cccc2nccnc12` (stereo not given), for which the Potency result is “inactive”.

Consider `CCOC(=O)C1CCN(C(=O)CNC(=O)Nc2ccccc2Cl)CC1`, for which the Potency result is “inactive”.

Take `O=C(O)CCc1ccc(NCc2cccc(Oc3ccccc3)c2)cc1`: the Potency entry was “inactive”.

With `O=C(NC1CCCc2c1cnn2-c1ccc(F)cc1F)C1CC1` (stereo not given), the Potency result is “inactive”.

Regarding `CCOc1ccc(CCNC(=O)c2cc3sccc3n2Cc2ccccc2)cc1OCC`, the Potency is 14.1 µM (active).

Turning to `CCOc1ccc(CCNC(=O)c2ccc3[nH]ccc3c2)cc1OCC`, the Potency result is “inactive”.

Regarding `Cc1csc(NC(=O)CSc2ncc(-c3ccccc3)n2Cc2ccco2)n1`, the Potency entry is “inactive”.

`O=C(NC1CCCc2c1cnn2-c1ccc(F)cc1F)C1CCCCN1` (stereo not given): the Potency result is “inactive”.

As for `O=C(NC1CCCc2c1cnn2-c1ccc(F)cc1F)c1cnccn1` (stereo not given), the Potency result was “inactive”.

Turning to `COc1ccc(CCNC(=O)c2cc3sccc3n2Cc2ccccc2)cc1OC`, the Potency result was “inactive”.

As to `CCOc1ccc(NC(=O)NC2(C(=O)N3CCCCC3)CCCCC2)cc1`, the Potency entry is “inactive”.

As for `CCOc1ccc(CCNC(=O)c2cc3c(s2)CCC3)cc1OCC`, the Potency result is “inactive”.

As for `COc1ccc(-c2cnc(SCC(=O)Nc3nccs3)n2Cc2ccccc2)cc1`, the Potency entry is “inactive”.

With `CCn1c(C(=O)NCCc2ccc(OC)cc2)cc2sccc21`, the Potency entry was “inactive”.

With `CCOc1ccc(CCNC(C)=O)cc1OCC`, the Potency result is “inactive”.

With `CCOc1ccc(CCNC(=O)C2=C(C)OCCO2)cc1OCC`, the Potency entry was “inactive”.

In the case of `COc1nc(-c2ccc3c(c2)OCO3)n(-c2ccc(NC(=O)CSc3ccccc3)cc2)n1`, the Potency entry is “inactive”.

On to `CCOc1ccc(CCNC(=O)c2ccc3ccccc3n2)cc1OCC`, for which the Potency result is “inactive”.

With `O=C(NC1CCCc2c1cnn2-c1ccc(F)cc1F)c1ccc2cc[nH]c2c1` (stereo not given), the Potency result is “inactive”.

Turning to `COc1ccc(-c2cnc(SCC(=O)Nc3nc(C)cs3)n2Cc2ccco2)cc1`, the Potency result is “inactive”.

As to `CCOc1ccc(CCNC(=O)c2cc3sccc3n2Cc2cccnc2)cc1OCC`, the Potency result was “inactive”.

`O=C(Cc1ccccc1)NC1CCCc2c1cnn2-c1ccc(F)cc1F` (stereo not given): the Potency result was “inactive”.

In the case of `COc1ccc(-n2ncc3c2CCCC3NC(=O)c2cnc(C)cn2)cc1` (stereo not given), the Potency was 12.5 µM (active).

On to `CCOc1ccc(CCNC(=O)c2csc(Br)n2)cc1OCC`, for which the Potency result is “inactive”.
